# Results filed as inconclusive are left out. Activity calls are given as the source filed them. How the source made its calls, unless noted: active means hit-call score of the fitted dose curve at least 0.9, where 1 is the maximum; inactive means score below 0.9.
# What was measured:
# [1] = TOX21_TR_RXR_BLA_Agonist_Followup_viability: Viability Assessment in the Tox21 Thyroid Hormone Receptor beta Retinoid X Receptor alpha (RXRa) Agonism Beta-lactamase (BLA) Follow-Up Assay (AID 2283970; active means hit-call score of the fitted dose curve at least 0.9, where 1 is the maximum)
# Outline: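 Cells: HEK293T RXRa-UAS-bla, 2,500/well; medium phenol red-free DMEM + 2% charcoal-stripped FBS; 16h, 37C/5% CO2; qHTS concentration series. Read: CellTiter-Glo luminescence (ATP); bidirectional fit, DMSO = baseline.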
# [2] = CCTE_Harrill_HTTr_Viability_MCF7: CCTE's 6-hour Cell Viability Assessment for the High-Throughput Transcriptomics (HTTr) Platform, in MCF-7 cells cultured in DMEM + 10% fetal bovine serum, Harrill Lab (AID 2284010)
# Outline: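 Cells were dosed with chemicals in an eight-point dilution series, imaged 6 hours later for propidium iodide uptake, and the endpoint was analyzed by bidirectional fitting against DMSO as negative control.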
# [3] = target: Nucleoli Translocation, AR (gene 367) (UniProt P10275); experiment: UPITT_HCI_U2OS_AR_TIF2_Nucleoli_Antagonist: University of Pittsburgh U2OS Androgen Receptor-Transcriptional Intermediary Factor 2 (AR-TIF2) Antagonism High Content Imaging Assay for Nucleoli Translocation (AID 2283997; active means hit-call score of the fitted dose curve at least 0.9, where 1 is the maximum)
# Chain of Nucleoli Translocation, AR (gene 367) (P10275 whole entry, looked up, the tested form may be a part): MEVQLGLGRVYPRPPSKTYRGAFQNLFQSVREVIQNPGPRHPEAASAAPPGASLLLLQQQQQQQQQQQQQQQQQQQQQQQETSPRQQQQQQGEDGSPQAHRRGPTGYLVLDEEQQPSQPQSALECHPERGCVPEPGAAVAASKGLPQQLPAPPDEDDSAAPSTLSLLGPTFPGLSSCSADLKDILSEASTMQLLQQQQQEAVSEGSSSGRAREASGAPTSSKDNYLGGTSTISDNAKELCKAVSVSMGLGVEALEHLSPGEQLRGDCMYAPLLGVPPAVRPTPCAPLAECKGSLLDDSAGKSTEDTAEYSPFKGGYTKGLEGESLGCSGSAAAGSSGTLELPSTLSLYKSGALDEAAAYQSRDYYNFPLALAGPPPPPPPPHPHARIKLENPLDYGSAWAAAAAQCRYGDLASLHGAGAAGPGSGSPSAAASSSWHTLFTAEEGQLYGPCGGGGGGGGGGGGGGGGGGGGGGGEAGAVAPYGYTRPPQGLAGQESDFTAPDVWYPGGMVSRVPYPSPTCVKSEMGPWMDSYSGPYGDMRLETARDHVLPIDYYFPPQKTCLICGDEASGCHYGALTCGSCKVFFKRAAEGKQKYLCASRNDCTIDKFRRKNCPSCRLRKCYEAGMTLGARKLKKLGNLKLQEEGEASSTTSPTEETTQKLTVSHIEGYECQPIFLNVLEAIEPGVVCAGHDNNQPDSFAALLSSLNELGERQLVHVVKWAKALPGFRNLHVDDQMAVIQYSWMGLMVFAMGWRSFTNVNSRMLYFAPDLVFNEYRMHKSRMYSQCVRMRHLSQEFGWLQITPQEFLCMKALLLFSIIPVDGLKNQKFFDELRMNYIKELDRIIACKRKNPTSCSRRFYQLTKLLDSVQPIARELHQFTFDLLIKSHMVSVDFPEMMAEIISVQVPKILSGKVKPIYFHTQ
# Outline: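 Measured quantity was AR-RFP fluorescence localized to nucleoli in engineered U2OS cells also bearing TIF2-GFP, acquired on automated high-content imagers. Primary testing used 20 uM compound; actives were confirmed in triplicate wells.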
# [4] = target: Ratio of Nucleoli Translocation and Cytoplasm, AR (gene 367) (UniProt P10275); experiment: UPITT_HCI_U2OS_AR_TIF2_Nucleoli_Cytoplasm_Ratio_Agonist: University of Pittsburgh U2OS Androgen Receptor-Transcriptional Intermediary Factor 2 (AR-TIF2) Agonism High Content Imaging Assay for Ratio of Nucleoli Translocation and Cytoplasm (AID 2284000; active means hit-call score of the fitted dose curve at least 0.9, where 1 is the maximum;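 further: hits raise the red nucleolar to cytoplasm ratio above vehicle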)
# Chain of Ratio of Nucleoli Translocation and Cytoplasm, AR (gene 367) (P10275 whole entry, looked up, the tested form may be a part): as above
# Outline: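 Read-out first: nucleolar-to-cytoplasm ratio of red (AR-RFP) signal, quantified by high-content imaging in U2OS cells co-expressing TIF2-GFP. Activity is scored as signal increase over DMSO. Single-point screening used 20 uM final (0.2% DMSO).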
# [5] = target: Nucleoli Translocation, AR (gene 367) (UniProt P10275); experiment: UPITT_HCI_U2OS_AR_TIF2_Nucleoli_Agonist: University of Pittsburgh U2OS Androgen Receptor-Transcriptional Intermediary Factor 2 (AR-TIF2) Agonism High Content Imaging Assay for Nucleoli Translocation (AID 2283998; active means hit-call score of the fitted dose curve at least 0.9, where 1 is the maximum)
# Outline: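 Cells express human AR fused to red fluorescent protein and TIF2 fused to GFP. Red fluorescence in the nucleolar region was quantified by high-content imaging and fitted as gain-of-signal against a DMSO baseline. Compounds were tested at 0.195 to 50 uM final (0.5% DMSO).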
# [6] = target: Ratio of Nucleoli Translocation and Cytoplasm, AR (gene 367) (UniProt P10275); experiment: UPITT_HCI_U2OS_AR_TIF2_Nucleoli_Cytoplasm_Ratio_Antagonist: University of Pittsburgh U2OS Androgen Receptor-Transcriptional Intermediary Factor 2 (AR-TIF2) Antagonism High Content Imaging Assay for Ratio of Nucleoli Translocation and Cytoplasm (AID 2283999; active means hit-call score of the fitted dose curve at least 0.9, where 1 is the maximum;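 further: antagonists lower the DHT-driven ratio of nucleolar to cytoplasmic red signal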)
# Outline: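 Human osteosarcoma U2OS line, AR fused to RFP, coactivator TIF2 fused to GFP. Cpds 20 uM final, 0.2% DMSO (screen); 0.195–50 uM final, 0.5% DMSO (CRC). Endpoint: nucleoli/cytoplasm red signal ratio, DHT as baseline, loss-of-signal antagonist mode.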
# [7] = CCTE_Shafer_MEA_acute_spike_number: CCTE's Neural Acute Assay for Total Number of Spikes, Shafer Lab (AID 2284008);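 on AC50: curve fitted for decrease in spike count so AC50 reflects inhibitors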
# Outline: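 Primary rat cortical neurons on 16-electrode MEA wells; on DIV 13 or 15, 40-min baseline then 40-min recording with compound (0.03-40 uM) at 37 C. Spikes detected at 8x rms noise; percent change versus baseline, DMSO as negative control.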
# [8] = CCTE_Shafer_MEA_acute_firing_rate_mean: CCTE's Neural Acute Assay for Mean Firing Rate, Shafer Lab (AID 2284009);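 further: analyzed for loss of signal so actives lower firing rate relative to DMSO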
# Outline: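 Percent change in well-mean firing rate was derived from extracellular spikes detected at 8x rms noise (300-5000 Hz band-pass) before and after a 40-min compound exposure. Cultures were primary rat cortical neurons, tested at 0.03-40 uM.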
# [9] = system: DIO1 (gene 1733); experiment: CCTE_GLTED_hDIO1: CCTE's human Deiodinase 1 (DIO1) Inhibition Assay, Great Lakes Toxicology and Ecology Division (GLTED) Lab (AID 2283987; active means hit-call score of the fitted dose curve at least 0.9, where 1 is the maximum;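 further: isolated human DIO1 enzyme in a cell-free setup rather than cells; enzyme activity read as free iodide liberated from substrate via Sandell-Kolthoff colorimetry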)
# Outline: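 Cell-free human DIO1 enzyme was incubated with test chemical for 3 h, and iodide released from substrate was measured by Sandell-Kolthoff absorbance. Loss of signal versus DMSO baseline indicated inhibition; plates were run in triplicate.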
# [10] = TOX21_TR_RXR_BLA_Antagonist_Followup_viability: Viability Assessment in the Tox21 Thyroid Hormone Receptor beta Retinoid X Receptor alpha (RXRa) Antagonism Beta-lactamase (BLA) Follow-Up Assay (AID 2283979; active means hit-call score of the fitted dose curve at least 0.9, where 1 is the maximum)
# Outline: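 Follow-up compounds (11 concentrations, triplicate) were incubated 16 h at 37C/5% CO2 with HEK293T RXRa-bla cells seeded at 2,500/well in charcoal-stripped-serum medium. ATP content by CellTiter-Glo luminescence gave viability; curves fitted in both directions against DMSO.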
smiles,measurement,setting,value
Nc1ccc(S(N)(=O)=O)cc1,outcome,[1],inactive
same,outcome,[2],inactive
CCCCCCCCCCCCCOS(=O)(=O)O,outcome,[3],inactive
same,outcome,[4],inactive
NCCCN1CCOCC1,outcome,[3],inactive
same,outcome,[5],inactive
same,outcome,[4],inactive
c1ccc2c(c1)c1cccc3ccc4cccc2c4c31,outcome,[3],inactive
same,outcome,[5],inactive
same,outcome,[6],inactive
same,outcome,[4],inactive
Nc1cc([N+](=O)[O-])ccc1O,AC50,[7],2980 nM (active)
same,outcome,[8],inactive
BrC1CCC(Br)C(Br)CCC(Br)C(Br)CCC1Br (stereo unspecified),AC50,[3],43500 nM (active)
same,outcome,[5],inactive
same,outcome,[6],inactive
same,outcome,[4],inactive
OC1OC[C@@H](O)[C@H](O)[C@H]1O (stereo partly specified),outcome,[7],inactive
same,outcome,[8],inactive
C[Si](O[Si](C)(C)C)O[Si](C)(C)C,outcome,[3],inactive
C=C[Si](OCC)(OCC)OCC,outcome,[7],inactive
same,outcome,[8],inactive
CCCCC(CC)COC(=O)/C=C\C(=O)OCC(CC)CCCC (stereo unspecified),outcome,[3],inactive
same,outcome,[5],inactive
same,outcome,[6],inactive
same,outcome,[4],inactive
CCCCC[Si](OCC)(OCC)OCC,outcome,[3],inactive
same,outcome,[4],inactive
Cc1cccc(C)c1[N+](=O)[O-],outcome,[1],inactive
CCCCCCCCC=O,outcome,[7],inactive
same,outcome,[8],inactive
OC[C@H]1O[C@H](O[C@]2(CCl)O[C@H](CCl)[C@@H](O)[C@@H]2O)[C@H](O)[C@@H](O)[C@H]1Cl,outcome,[7],inactive
same,outcome,[8],inactive
CCCCCCCCCCCCCC(=O)O,AC50,[9],166000 nM (active)
same,outcome,[2],inactive
CCCCCCCCCCCCCCCC(=O)OC[C@H](O)[C@H]1OC(=O)C(O)=C1O,AC50,[9],89600 nM (active)
same,outcome,[3],inactive
same,outcome,[5],inactive
same,outcome,[6],inactive
same,outcome,[4],inactive
CCC/C=C/C=O,outcome,[3],inactive
same,outcome,[5],inactive
same,outcome,[6],inactive
same,outcome,[4],inactive
O=Nc1ccc(Nc2ccccc2)cc1,AC50,[3],2560 nM (active)
same,outcome,[5],inactive
same,AC50,[6],2510 nM (active)
same,outcome,[4],inactive
NCCNCCN,outcome,[7],inactive
same,outcome,[8],inactive
CCCOCC(C)O (stereo unspecified),outcome,[3],inactive
same,outcome,[5],inactive
same,outcome,[6],inactive
same,outcome,[4],inactive
CC(=O)O[C@]1(C(C)=O)CC[C@H]2[C@@H]3C[C@H](C)C4=CC(=O)CC[C@]4(C)[C@H]3CC[C@@]21C,outcome,[10],inactive
O=c1cc(-c2ccccc2)oc2cc(O)cc(O)c12,outcome,[3],inactive
same,outcome,[6],inactive
same,outcome,[4],inactive
same,outcome,[2],inactive
CCC(=O)OCc1ccccc1,outcome,[7],inactive
same,outcome,[8],inactive
c1ccc2[nH]ccc2c1,outcome,[3],inactive
same,outcome,[5],inactive
same,outcome,[6],inactive
same,outcome,[4],inactive
CC[Si](OC(C)=O)(OC(C)=O)OC(C)=O,outcome,[7],inactive
same,outcome,[8],inactive
O=C[C@@H](O)[C@H](O)[C@H](O)CO,outcome,[3],inactive
same,outcome,[5],inactive
same,outcome,[6],inactive
same,outcome,[4],inactive
CC(C)(COC(=O)c1ccccc1)COC(=O)c1ccccc1,outcome,[7],inactive
same,outcome,[8],inactive
CCN(CC)c1ccc(C(=C2C=CC(=[N+](CC)CC)C=C2)c2ccc(S(=O)(=O)O)cc2S(=O)(=O)[O-])cc1,outcome,[3],inactive
same,outcome,[4],inactive
C=CCOC(=O)CCC1CCCCC1,outcome,[7],inactive
same,outcome,[8],inactive
same,outcome,[2],inactive
CC(=O)OCCC(C)CC(C)(C)C (stereo unspecified),outcome,[7],inactive
same,outcome,[8],inactive
CN(C)C(=N)N=C(N)N,outcome,[7],inactive
same,outcome,[8],inactive
same,outcome,[2],inactive
CCCCNC(=O)NS(=O)(=O)c1ccc(C)cc1,outcome,[2],inactive
Cc1ccc(C(C)C)cc1O,outcome,[2],inactive
O=C1C(c2[nH]c3ccc(S(=O)(=O)O)cc3c2O)=Nc2ccc(S(=O)(=O)O)cc21,outcome,[2],inactive
CC1CCC(C(C)(C)O)CC1 (stereo unspecified),outcome,[2],inactive
CC(C)=CCO,outcome,[2],inactive
O=C(Nc1ccccc1)c1cc([N+](=O)[O-])ccc1Cl,outcome,[2],inactive
CC1(C)CCC(C)(C)c2cc(C(=O)Nc3ccc(C(=O)O)cc3)ccc21,outcome,[2],inactive
O=C[C@H](O)[C@H](O)[C@H](O)CO,outcome,[2],inactive
C[C@H]1C[C@@H]2[C@H]([C@@H](O)C[C@@]3(C)[C@H]2CC[C@]3(O)C(=O)CO)[C@@]2(C)C=CC(=O)C=C12,AC50,[7],3 nM (active)
same,AC50,[8],3 nM (active)
same,outcome,[2],inactive
N#Cc1ccccc1,outcome,[2],inactive
CCCCCC(CO)CCC (stereo unspecified),outcome,[2],inactive
COC(=O)C1=C(C)NC(C)=C(C(=O)OCCN(C)Cc2ccccc2)C1c1cccc([N+](=O)[O-])c1 (stereo unspecified),outcome,[2],inactive
O=C(O)c1ccc([N+](=O)[O-])cc1,outcome,[2],inactive
CC1CC(OC(=O)c2ccccc2O)CC(C)(C)C1 (stereo unspecified),outcome,[2],inactive
C=C(C)[C@@H]1CC[C@@H](C)C[C@@H]1O,outcome,[2],inactive
CN(C)CCOCCN(C)C,outcome,[2],inactive
CCCCCCCCCC=O,outcome,[2],inactive
COc1cc(C=O)ccc1OC(=O)C(C)C,outcome,[7],inactive
same,outcome,[8],inactive
same,outcome,[2],inactive
O=C(O)CN(CCN(CC(=O)O)CC(=O)O)CCN(CC(=O)O)CC(=O)O,outcome,[2],inactive
O=C(O)c1cn(C2CC2)c2cc(N3CCNCC3)c(F)cc2c1=O,outcome,[2],inactive
C=O,outcome,[2],inactive
CC(C)[C@H]1CC[C@@H](C)CC1=O,outcome,[2],inactive
Cc1ccc(C=O)cc1,outcome,[2],inactive
CC(=O)[C@H]1CC[C@H]2[C@@H]3CC=C4C[C@@H](O)CC[C@]4(C)[C@H]3CC[C@]12C,AC50,[7],7.9 nM (active)
same,AC50,[8],5.37 nM (active)
same,outcome,[2],inactive
Cc1cc(C2(c3cc(C)c(O)cc3C)OS(=O)(=O)c3ccccc32)c(C)cc1O,outcome,[7],inactive
same,outcome,[8],inactive
same,outcome,[2],inactive

# From PubChem BioAssay (EPA / NIEHS)
